From PubChem BioAssay AID624352 (Sanford-Burnham Center for Chemical Genomics, 2012)
Among all 360,000 compounds or so, about 2,600 (0.72%) were called active.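 The calls were made as follows: active = inhibition of the luminescence signal of 40% or more relative to plate controls, in a single-dose primary screen at 18.75 µM; inactive = the rest.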 The sample as a whole holds a higher share of actives than the screen did.

assay: blockers of HIF-2a driven luciferase – luminescence, 786-0 RCC cells, primary screen (AID 624352); conditions: 786-0 RCC cells HIF-2a reporter, overnight, at 18.8 µM, hits give high values

Row | Structure (SMILES) | inhibition
1 | Cc1ccc(C2=NN(C(=O)CSc3nc(N)cc(N)n3)C(c3ccco3)C2)cc1 (centres undefined) | 24.9% (inactive)
2 | CCC(=O)Nc1ccc(C(=O)CSc2nnc(CNc3ccc(Cl)cc3)o2)cc1OC | 14.6% (inactive)
3 | CC(=O)Nc1cc(-c2ccccc2N(C)C)cn2c(-c3ccc(F)c(Cl)c3)cnc12 | -0.208% (inactive)
4 | Cc1coc2cc3oc(=O)c(CCC(=O)O)c(C)c3cc12 | 17% (inactive)
5 | COc1cc(/C=C(/NC(=O)c2ccc(Cl)cc2Cl)C(=O)O)cc(OC)c1OC | 12.9% (inactive)
6 | COc1ccc(CN2CCn3ncc(C(=O)Nc4ccc(Cl)cc4Cl)c3C2=O)cc1 | 13.3% (inactive)
7 | COC(=O)c1sccc1NC(=O)CSc1ccccc1NS(=O)(=O)c1cc(Cl)ccc1Cl | 7.65% (inactive)
8 | CCOC(=O)/C(=C\c1ccc([N+](=O)[O-])cc1)C(=O)c1cc(C(C)=O)c(Nc2ccccc2)s1 | 8.67% (inactive)
9 | Cc1sc(NC(=S)NC(=O)c2cccs2)nc1-c1ccc(CC(C)C)cc1 | -5.06% (inactive)
10 | CCOc1ccc(NCCC(=O)c2ccc3c(c2)OCO3)cc1 | -129% (inactive)
11 | Cc1cccc(C(=O)Nc2ccc(CC(=O)O)cc2)c1 | 60.9% (active)
12 | O=C(CCc1nnc2ccc(NCc3ccco3)nn12)Nc1cc(F)ccc1F | -0.521% (inactive)
13 | O=C(CCl)N(Cc1cccc([N+](=O)[O-])c1)c1cccc(Cl)c1 | 40.9% (active)
14 | CCCC(=O)N1CCN(c2nnc(-c3ccc(C)cc3)c3ccccc23)CC1 | 12.6% (inactive)
15 | CCn1c(/C=C/c2ccc([N+](=O)[O-])o2)nc2ccccc2c1=O | 56.6% (active)
16 | Cc1cccc(C(=O)OC(C)C(=O)NC2CCCc3ccccc32)c1O (centres undefined) | 3.74% (inactive)
17 | O=C(O)c1ccccc1OCc1ccccc1Cl | 10% (inactive)
18 | Oc1ccc(CNc2ccccc2O)cc1 | -142% (inactive)
19 | Cc1ccccc1C(CC(=O)c1cccs1)C(C#N)C#N (centres undefined) | 59.7% (active)
20 | COc1ccc(N2CCN(C(=O)COC(=O)c3cccc(S(=O)(=O)Nc4ccccc4OC)c3)CC2)cc1 | 12.6% (inactive)
21 | CCOCCCN(C(=O)Cn1nnc(-c2ccc(OC)c(OC)c2)n1)C(CC)C(=O)NC1CCCC1 (centres undefined) | 18.1% (inactive)
22 | COc1cc(/C=C(\C#N)C(=O)Nc2ccc3ccccc3c2)c([N+](=O)[O-])cc1OC | 17% (inactive)
23 | O=C(Nc1ccccc1)c1nnsc1S(=O)(=O)c1ccc(Cl)cc1 | 55.9% (active)

Row | Structure (SMILES) | inhibition
24 | COc1ccc(C2=NO[C@@H]3C(=O)N(Cc4ccccc4)C(=O)[C@H]23)cc1OC | 16.2% (inactive)
25 | OCCN1CCN(CCO)C1=S | 9.5% (inactive)
26 | CCOC(=O)CNc1nc(Cl)nc(Nc2ccc(OC)cc2OC)n1 | 12.9% (inactive)
27 | CC(=O)Nc1ccc(NC(=O)C(C)OC(=O)c2ccccc2C(=O)c2ccc(Cl)c([N+](=O)[O-])c2)cc1 (centres undefined) | 19.2% (inactive)
28 | Cc1ccc(CNC(=O)COC(=O)C2CCC2)cc1 | 2.35% (inactive)
29 | O=C1CN(C(=O)c2cc(F)cc(F)c2)c2ccccc2N1 | 11.9% (inactive)
30 | COc1cc(C(=O)NCc2nnc(SCC(=O)c3ccc(Cl)cc3)o2)cc(OC)c1OC | 5.32% (inactive)
31 | O=C(Cc1cccc2ccccc12)NNC(=O)Nc1ccc(Cl)cc1 | -196% (inactive)
32 | CC(=O)Nc1ccc(/C(C)=N/NC(=O)CN(c2ccccc2Br)S(C)(=O)=O)cc1 | 1.74% (inactive)
33 | O=C1COc2ccc(C(=O)CSc3ccc(Br)cc3)cc2N1 | -19.3% (inactive)
34 | Cc1ccc(C(=O)N2CC(=O)Nc3ccccc32)o1 | 14.2% (inactive)
35 | Fc1ccc2c(c1)C(c1cccnc1)=NNC(c1cccs1)=N2 | 0.189% (inactive)
36 | Cc1csc(NC(=O)CSc2ccc(-c3ccc(F)cc3)nn2)n1 | -4.55% (inactive)
37 | O=[N+]([O-])c1ccc(C=Nc2ccc(Cl)cc2Cl)s1 | -3.51% (inactive)
38 | COCCNC(=O)Nc1ccc2nc(-c3ccco3)c(-c3ccco3)nc2c1 | 42.3% (active)
39 | Cc1nc(N=C(N)N)nc2c(C)cccc12 | 15% (inactive)
40 | CCN(C(=O)c1cc([N+](=O)[O-])ccc1NCc1cccnc1)c1ccccc1 | 11.9% (inactive)
41 | CC(=O)Nc1ccc(NC(=O)[C@@H](NC(=O)c2cccc(C)c2)C(C)C)cc1 | 4.88% (inactive)
42 | CC(C)=CCN1CCN(CCCc2ccccc2)CC1CCO (centres undefined) | 16.8% (inactive)
43 | Cc1cccc2sc(N(CCCN(C)C)C(=O)CCS(=O)(=O)c3ccccc3)nc12 | 56.1% (active)
44 | O=C(Oc1ccc(-c2nc(-c3ccccn3)no2)cc1)c1ccccc1 | 42.3% (active)
45 | O=C1CCC(=O)N(c2ccccc2)N1 | 9.24% (inactive)
46 | Cc1cccc(NC(=O)C2CCCN(C(=O)Nc3ccc(F)cc3)C2)c1C (centres undefined) | 7.56% (inactive)

Row | Structure (SMILES) | inhibition
47 | NC(N)=Nc1nc(-c2ccccc2)c2cc(Cl)ccc2n1 | 41.9% (active)
48 | CCCN(CC(=O)Nc1ccccc1OC)C(=O)CCC(=O)c1ccc(F)cc1 | -7.63% (inactive)
49 | CN(c1ccc(OCC(=O)NC2=NCCS2)cc1)S(=O)(=O)c1ccc(F)cc1 | 1.28% (inactive)
50 | CC1=CC(C)(C)Nc2ccc(OC(=O)CN3C(=O)C4CCCCC4C3=O)cc21 (centres undefined) | 85.2% (active)
51 | CC(=O)N1c2ccc(S(=O)(=O)N3CCCC(C(=O)Nc4ccc(C)cc4C)C3)cc2CC1C (centres undefined) | 17% (inactive)
52 | Brc1ccc(CN2CC[C@H]3C=CCc4cccc(c43)C2)cc1 | 11.8% (inactive)
53 | CC1CCCCN1S(=O)(=O)CCNC(=O)c1ccccc1 (centres undefined) | 2.54% (inactive)
54 | CNC(=O)NC(=O)C(C)N1CCN(C/C=C/c2ccccc2)CC1 (centres undefined) | 16.3% (inactive)
55 | COCCNc1ncnc2c1ncn2[C@H]1CN(Cc2ccc(OC)cc2)C[C@@H](CO)O1 | -2.96% (inactive)
56 | C=CCn1c(C)cc(C2=NNC(=NCC)SC2)c1C | 92.7% (active)
57 | Cc1coc2c(O)cc3c(c12)OC1(N2CCCCC2)C(=O)NCCCC31 (centres undefined) | 56.7% (active)
58 | Cc1ccc(N(Cc2ccccc2O)C(=O)c2ccccc2F)cc1 | 16.1% (inactive)
59 | CCN(Cc1ccccc1)C(=O)CN1C(=S)NC(C)(C)CC1C (centres undefined) | 4.59% (inactive)
60 | CSC1=N/C(=C\C=C\c2cccs2)C(=O)S1 | -28.6% (inactive)
61 | O=C(CN1C(=O)NC2(CCOc3ccccc32)C1=O)NCc1ccc(F)cc1 (centres undefined) | 7.05% (inactive)
62 | O=[N+]([O-])c1c(NCCO)cc(Sc2nc3ccccc3s2)c2nonc12 | 87% (active)
63 | CC(CC(=O)O)CC(=O)NNC(=O)c1cccc(Br)c1 (centres undefined) | 15.7% (inactive)
64 | CC(NC(=O)C(=O)NN=C1CCC(C(C)(C)C)CC1)c1ccccc1 (centres undefined) | 13.2% (inactive)
65 | CC(=O)c1cccc(-c2cnc3c(NC=O)cc(-c4ccc(N(C)C)cc4)cn23)c1 | -15.5% (inactive)
66 | COc1ccc(-c2cc(C(F)(F)F)nc(S(C)(=O)=O)n2)cc1OC | 94.1% (active)
67 | CN1C(=O)[C@H]2[C@@H](/C=C/c3ccccc3)N3C(=O)CN(Cc4ccc(-c5ccccc5)cc4)C(=O)[C@@]3(C)[C@H]2C1=O | -8.21% (inactive)
68 | CCN(CC)S(=O)(=O)c1cccc(-c2n[nH]c(=S)n2/N=C/c2ccc(C(=O)OC)cc2)c1 | 20.2% (inactive)
69 | CSc1ccccc1NC(=O)Cc1ccc(Br)cc1 | -11.3% (inactive)

Row | Structure (SMILES) | inhibition
70 | CCN(CC(=O)NC(C)C)C(=O)CCNC(=O)c1ccc(Cl)cc1 | 14.3% (inactive)
71 | Cc1nc(C(=O)N2CCCC(C(=O)c3ccc(Cl)cc3)C2)cs1 (centres undefined) | 3.92% (inactive)
72 | CCN(CC)CC(=O)Nc1nn(-c2ccccc2)nc1C(N)=O | 4.53% (inactive)
73 | COc1ccccc1-c1nc(C(F)(F)F)c(OC)o1 | 4.93% (inactive)
74 | Cc1c(Cl)cccc1NC(=O)CCC(=O)N/N=C/c1ccco1 | 6.46% (inactive)
75 | CCN1CCCC1CNC(=O)c1ccc2c(c1)NC(=O)/C(=C\c1ccccc1F)S2 (centres undefined) | -13.2% (inactive)
76 | CN(C(=O)Nc1ccc(Cl)cc1)n1cnc2ccccc2c1=O | -36.5% (inactive)
77 | COC(=O)c1ccc(OC(=O)c2cnccn2)cc1 | 17.4% (inactive)
78 | Cc1cc(C)n(C(=O)CCNC(=O)c2ccccc2Cl)n1 | 5.47% (inactive)
79 | C/C(N)=C(/C#N)C(=O)COC(=O)C1CCN(C(=O)c2ccc(Cl)cc2)CC1 | 8.64% (inactive)
80 | O=C1C=C(c2ccc(Cl)cc2)C(=O)N1Nc1ccccc1 | 64.8% (active)
81 | CCOC(=O)c1c(C)nn(-c2ncccc2NC(=O)CCC(=O)O)c1C | 11.8% (inactive)
82 | CC(=O)Nc1ccc(CC#N)cc1 | 18.5% (inactive)
83 | COc1cccc(-c2coc3cc4oc(=O)c(CC(=O)O)c(C)c4cc23)c1 | -58% (inactive)
84 | COCCN(C(=O)CCC(=O)Nc1nccs1)C(C(=O)NC(C)(C)C)c1ccc(Cl)cc1 (centres undefined) | 5.58% (inactive)
85 | C=C(C)C(=O)O[C@H]1C/C(C)=C\C(=O)/C=C(\C)[C@H](O)[C@@H]2OC(=O)C(=C)[C@@H]21 | 92.8% (active)
86 | CC1CCc2c(c3ccccc3[nH]c2=O)O1 (centres undefined) | 6.77% (inactive)
87 | Cc1ccc(OCC(=O)NC(C)c2ccccc2)c([N+](=O)[O-])n1 (centres undefined) | 17.9% (inactive)
88 | O=C(CC12CC3CC(CC(C3)C1)C2)Nc1ccc2c(c1)COC2=O | -0.0166% (inactive)
89 | Cc1ccc(-c2cc(C(=O)N/N=C/C=C/c3ccccc3)n[nH]2)o1 | -1.73% (inactive)
